Hits are enriched below; roughly 11% of the tested compounds scored in any of these assays.
HPGD block – qHTS Assay for Inhibitors of HPGD (15-Hydroxyprostaglandin Dehydrogenase); hit rate 4.3% among 150,000; purified HPGD, NADH fluorescence kinetic, PGE2 substrate; AID 894, 2007; Potency, µM, for the others: at the highest dose activity change, negative = inhibition, usual class: inhibitors; 15-hydroxyprostaglandin dehydrogenase [NAD(+)] (Homo sapiens), P15428; also: potency is read from the fitted curve at half-maximal effect
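NADH formation kinetics: reaction with 30 uM PGE2 and 1 mM NAD+ (final), 20 nM enzyme, Tris-HCl pH 8 with Tween 20, after 15 min compound preincubation at room temperature. Fluorescence change, last versus first of five reads.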
KDM4E inh – qHTS Assay for Inhibitors of Human Jumonji Domain Containing 2E (JMJD2E); Lysine-specific demethylase 4E (Homo sapiens), B2RXH2; JMJD2E catalytic domain, FDH-coupled NADH fluorescence (FDH is formaldehyde dehydrogenase); Potency, µM (titrated, usually from 57.1 µM), for inactives: top-dose activity change, negative = inhibition, usual class: inhibitors; hit rate 1.6% among 230,000;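 also: potency is read from the fitted curve at half-maximal effect; 0% = wells with enzyme and -100% = buffer wells without enzyme; nearly all actives have a fitted effect of over 50% in size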
ALDH1A1 block – qHTS Assay for Inhibitors of Aldehyde Dehydrogenase 1 (ALDH1A1). Aldehyde dehydrogenase 1A1 (Homo sapiens), P00352. Purified ALDH1A1, NADH fluorescence, propionaldehyde substrate. Potency, µM (titrated, usually from 75.3 µM), for inactives: top-dose activity, negative = inhibition, most hits filed as inhibitors. hit rate 7.3% among 220,000. AID 1030, 2008;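 also: potency is read from the fitted curve at half-maximal effect; plate controls were no enzyme wells and a reference inhibitor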
Target sequence (P00352 whole entry, looked up): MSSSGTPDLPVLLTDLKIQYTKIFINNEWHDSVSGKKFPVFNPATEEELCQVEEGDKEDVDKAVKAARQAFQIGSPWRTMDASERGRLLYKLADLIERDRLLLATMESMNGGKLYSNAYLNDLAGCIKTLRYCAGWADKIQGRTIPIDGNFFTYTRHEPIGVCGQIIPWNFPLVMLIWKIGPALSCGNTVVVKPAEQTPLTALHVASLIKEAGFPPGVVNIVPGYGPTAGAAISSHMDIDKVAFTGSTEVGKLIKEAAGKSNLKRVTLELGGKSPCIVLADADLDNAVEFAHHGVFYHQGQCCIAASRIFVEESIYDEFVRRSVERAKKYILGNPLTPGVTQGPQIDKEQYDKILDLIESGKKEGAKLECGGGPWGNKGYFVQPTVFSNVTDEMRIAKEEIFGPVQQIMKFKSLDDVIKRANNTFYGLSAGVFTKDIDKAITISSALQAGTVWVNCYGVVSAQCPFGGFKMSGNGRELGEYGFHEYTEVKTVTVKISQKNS
PNC inhibitor – High Content Assay for Compounds that inhibit the Assembly of the Perinucleolar Compartment; PC3M PTB-GFP, PNC prevalence imaging, 16 h; stronger effect = lower value; activity change (PNC), negative = inhibition, % at 10 µM; hit rate 3.1% among 140,000; AID 2417, 2010;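 active = readout at or below -70, meaning at least 70% loss of cells showing the perinucleolar compartment, a nuclear body marking cancer cells; inconclusive = readout between -30 and a set limit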;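 also: plate controls were DMSO wells for no effect and camptothecin positive control wells for full effect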
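Compounds are pinned in duplicate onto adhered PC3M cells stably expressing GFP-tagged PTB and incubated 16 h at 37 C. Cells are then fixed, nuclei stained with Hoechst, and PNC-positive cells counted.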
The depositor's hits bear a star; u = inconclusive; x = no result given; [ ] = dose if it differs, or a comment. Unless noted, calls follow the shape of the dose curve; as a rule, active = well fitted inhibition curve with a large enough effect (not every such curve was filed as active); inconclusive = small, poorly fitted or top-dose-only effect, or another doubt; inactive = no such curve, though single readings can be large or run the other way. Unless noted, % is scaled to controls: 0 for no effect and ±100 for the full control effect.

SMILES	HPGD block	KDM4E inh	ALDH1A1 block	PNC inhibitor
CC1(C)C(c2ccccc2)=[N+]([O-])CN1O	-3.0%	0.3%	7.94µM*	2.2
N#C/C(=C\c1cccc([N+](=O)[O-])c1)c1nnc2n1CCCCC2	31.6µM*	u	20µM*	31.9
CCOc1ccccc1Nc1nc(-c2sc(NC(=O)c3ccco3)nc2C)cs1	-21.6%	-25.4%	-3.7%	-10.8
Cc1cccc(OCCN2C(=O)C(=O)c3cccc(C)c32)c1	-15.1%	10.1%	0.159µM*	-16.4
Cn1c(-c2ccc3c(c2)OCO3)cnc1NCc1cccc(Cl)c1	u	u	14.1µM*	7.1
Cn1c(=O)c2c(ncn2Cc2ccccc2)n(C)c1=O	-3.7%	-3.2%	3.4%	10.1
CNC1(c2nnnn2-c2ccccc2C)CCOC(C)(C)C1 (centres undefined)	x	4.9%	x	x
CC(C)(C)NS(=O)(=O)c1ccc(CCC(=O)Nc2ccc3c(c2)OCO3)cc1	-5.7%	-4.5%	0.178µM*	-21.2
CCOC(=O)N1CCN(S(=O)(=O)c2ccc3c(c2)oc(=O)n3C)CC1	2.5%	-9.8%	-0.5%	-80.5*
O=C(CSc1ccc2c(c1)OCCO2)Nc1ccc(Br)cc1	x	u	7.08µM*	u
NS(=O)(=O)c1ccc(S(=O)(=O)NCCc2ccccc2)cc1	-12.4%	-6.7%	-9.5%	60.0
Cc1ccc(NC(=O)CSc2nn(-c3ccc(Cl)cc3)c(=S)s2)cc1S(=O)(=O)N(C)C	u	-11.6%	14.1µM*	26.3
CC12CCC3c4ccc(OCc5ccccc5)cc4CCC3C1CC(O)C2O (centres undefined)	-4.4%	-1.3%	-14.8%	x
S=C(NCC1CCCO1)Nc1ccc(Nc2ccccc2)cc1 (centres undefined)	x	6.2%	u	x
COc1cc(C(=O)NNC(=O)NC2CCCCC2)cc(OC)c1OC	-0.7%	1.3%	6.2%	-119.9*
C/C(=C\c1ccc(Cl)cc1)C(C)(C)C(=O)O	-6.8%	x	-11.1%[13.5 µM]	x
Cc1ccc(C2(C)NC(=O)N(CC(=O)NCc3cccs3)C2=O)cc1 (centres undefined)	u	-13.2%	1.8%	-108.4*
COCCNCC(=O)N1CCCCCC1	x	3.5%	3.98µM*	x
COCCn1c(SCC(=O)NCc2ccc3c(c2)OCO3)nc2ccccc2c1=O	x	1.7%	15.0%	x
CCOC(=O)c1sc(NC(=O)CSc2nc3c(c(=O)n2-c2ccc(C)cc2)SCC3)c(C(=O)OCC)c1C	-29.0%	-1.4%	9.46µM*	6.7
CC1=NN(c2ccc(Cl)cc2)C(=O)C1	x	-24.1%	0.631µM*	x
Cc1cc(C)cc(N(C(=O)c2sc(C)nc2C)C(C(=O)NC(C)(C)C)c2ccncc2)c1 (centres undefined)	x	0.7%	6.2%	x
Cc1ccccc1OCC(=O)N(Cc1ccc(N(C)C)cc1)C1CCS(=O)(=O)C1 (centres undefined)	-3.1%	-1.1%	11.2µM*	-10.2
CC(/C=C/c1ccco1)=N/NC(=O)c1ccc(C)nc1	x	-5.7%	x	x
COc1ccc(N/C(=C(/C(Cl)=C(Cl)Cl)[N+](=O)[O-])n2nnc3ccccc32)cc1	-20.6%	u	15.8µM*	29.7
SMILES	HPGD block	KDM4E inh	ALDH1A1 block	PNC inhibitor
C=CCn1c(SCC(=O)NCCOC)nc2scc(-c3ccco3)c2c1=O	-12.6%	-23.7%	7.94µM*	11.2
Cn1c(=O)[nH]c(=O)c2c1nc(NCCCn1ccnc1)n2Cc1ccccc1	-13.1%	-3.5%	-3.7%	-102.3*
COc1cccc([C@@H]2Oc3ccc(Br)cc3[C@H](O)[C@H]2O)c1	-13.7%	4.1%	-0.8%	x
O=C(CN1CCOCCOCCN(CC(=O)Nc2ccccc2)CCOCC1)Nc1ccccc1	x	-19.8%	22.4µM*	8.6
Cc1cc(-n2c(C)cc(C(=O)CSc3nnnn3-c3ccccc3)c2C)no1	-12.3%	-2.8%	7.08µM*	-16.3
CCOc1ccc(Cl)cc1/C=N/O	11.2µM*	-3.1%	6.8%	-20.6
COc1cc(/C=N/NC(=S)NC2CC3CC2C2C=CCC32)ccc1O (centres undefined)	x	8.1%	u	x

High-throughput results: PubChem BioAssay, National Center for Advancing Translational Sciences (NCATS)
